Reference: PubChem BioAssay AID449762 (Southern Research Specialized Biocontainment Screening …, 2010)
The whole screen tested about 330,000 compounds, of which about 1,900 (0.58%) were called active. Another 4% or so got no clear call; they are omitted. A selection follows. Results with a measured potency or affinity are listed apart. A number with no mark means an inactive call. Cut-off read from the data, not from the text of the source: inconclusive = inhibition above about 70% without an active follow-up result; inactive = below that.

Assay: M. tuberculosis growth inhibition, HTS (AID 449762);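 note: bacterial growth assessed after seven days of incubation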
Settings: M. tuberculosis H37Rv growth inhibition, 7H9 media; at 25 µM; stronger effect = higher value

SMILES	inhibition [%]
O=C(Nc1ccn(Cc2c(F)c(F)c(F)c(F)c2F)n1)c1ccc(COc2ccccc2Cl)cc1	-14
O=C(Nc1ccn(Cc2c(F)c(F)cc(F)c2F)n1)c1ccc(COc2ccccc2Cl)cc1	0.39
CCCOC(=O)C1NC(=O)N2C(C(=O)OCCC)C(C)(C)S[C@H]12 (stereo partly drawn)	-1.23
c1ccc(-c2ccc(SCc3cccnc3)nn2)nc1	-8.38
c1ccc(CSc2ccc(-c3ccccn3)nn2)nc1	7.58
CC(=O)c1ccc(NC(=O)C(C)Sc2nnc3ccccn23)cc1 (stereo not drawn)	-6.02
C=CCn1c(O)c(N=Nc2ccccc2C)c2ccccc21	53.8
C=CCn1c(O)c(N=Nc2ccccc2)c2ccccc21	19.4
O=C(Nc1ccc(C(=O)N2CCCC2)cc1)Nc1ccc(Cl)cc1Cl	-2.35
CC(C)c1nc(NCCO)c2nnn(Cc3ccccc3)c2n1	-8.58
COc1ccc(-n2nc(C(=O)NCC(=O)Nc3cc(C)ccc3OC)c3ccccc3c2=O)c(OC)c1	12.5
c1ccc(Cn2c[n+](Cc3ccccc3)c3ccccc32)cc1	2.04
Cc1ccc(OCC(O)CN2CCN(c3ccc(C)cc3)CC2)cc1 (stereo not drawn)	10.5
CO/N=C/CC(=O)Nc1ccc(F)cc1F	-4.1
O=C(CCNC(=O)c1ccc([N+](=O)[O-])cc1)Nc1ccc(F)cc1F	17.9
O=C(COC(=O)c1ccc(F)cc1F)NCc1ccc2c(c1)OCO2	2.2
C=CCOc1ccc(C2=NOC(C(=O)Nc3ccc4c(c3)OCCO4)C2)cc1OC (stereo not drawn)	4.17
O=C(Nc1ccc2c(c1)OCCO2)C1CC(c2ccc(F)cc2)=NO1 (stereo not drawn)	-3.61
COc1ccccc1-c1nnc2sc(C3CCCCC3)nn12	-3.09
COc1cccc(-c2nnc3sc(C4CCCCC4)nn23)c1	66.4
CC(CN1CCCC1)OC(=O)c1ccc(Cl)cc1Cl (stereo not drawn)	4.38
CCCCNC(=S)N1CCN(c2ccc(C(C)=O)cc2)CC1	7.05
CC(=O)c1ccc(N2CCN(C(=S)NCCCN(C)C)CC2)cc1	3.66
COc1ccc(-c2sc(Nc3ccccc3)n[n+]2-c2ccc(F)cc2)c(C)c1C	1.59

SMILES	inhibition [%]
CC(C)c1ccccc1NC(=O)CC1(CC(=O)O)CCCC1	-1.9
Cc1ccc(N2C(=O)[C@@H]3Cc4ccccc4CN3C2=O)cc1	1.44
O=[N+]([O-])c1c(C(Cl)Cl)nn(-c2ccccc2)c1N1CCOCC1	5.81
O=[N+]([O-])c1c(C(Cl)Cl)nn(-c2ccccc2)c1N1CCCC1	-9.83
Cc1cc(C)n(-c2ccc(C(=O)NCc3cccs3)cc2)n1	-8.74
COc1ccc(-c2cc(N)n(S(=O)(=O)c3ccc(C)cc3)n2)c(OC)c1	-6.16
Cc1cc(/C=C2\SC(=O)N(C)C2=O)c(C)n1-c1ccc(S(N)(=O)=O)cc1	-2.91
Cc1ccc(-n2c(C)cc(/C=C3\SC(=O)NC3=O)c2C)cc1	7.2
Nc1ccc(-c2cc(-c3ccc(N)cc3)nc(-c3ccccc3)n2)cc1	-2.43
COc1ccccc1N1CCN(C(c2cccs2)C(C)NC(=O)C(=O)N2CCCCC2)CC1 (stereo not drawn)	3.15
Cc1cc(C(=O)Nc2c(C)nn(Cc3ccccc3Cl)c2C)no1	-4.86
Cc1ccc(S(=O)(=O)Oc2cccc(/C=N/Nc3ccc(C(=O)O)cc3)c2)cc1	20.9
CC(C)(C)c1ccc(Cn2nnc3c(=O)[nH]c(C4CCCN(C(=O)c5cccs5)C4)nc32)cc1 (stereo not drawn)	11.9
O=C(Cc1cccs1)N1CCCC(c2nc3c(nnn3Cc3ccc(F)cc3)c(=O)[nH]2)C1 (stereo not drawn)	-5.77
COc1c(/C=N/NC(N)=S)c(C)nn1-c1ccccc1	65.5
CCC1CN(C(=O)N2CCC(C(=O)NCCc3ccccc3OC)CC2)c2ccccc2O1 (stereo not drawn)	2.39
CCCc1cc2c(cc1NC(=O)c1ccccc1F)OCO2	42
CCCc1cc2c(cc1NC(=O)c1ccco1)OCO2	0.1
CCCCNC(=S)N(C)/N=C/c1ccc(OCC(=O)Nc2ccc(OC)cc2)c(OC)c1	5.57
O=C(NNC(=O)c1cccc(-n2cnnn2)c1)c1ccccc1	4.62
COc1ccc(CCN2CCCC(CN(C)Cc3cc(OC)c(OC)c(OC)c3)C2)cc1 (stereo not drawn)	2.86
CCCCCCCCNC(=O)/C(C#N)=C/c1ccccc1[N+](=O)[O-]	9.84
O=[N+]([O-])c1ccc(N=Cc2ccc(Br)c([N+](=O)[O-])c2)cc1	-2.74
C(=Nc1ccc(Nc2ccccc2)cc1)c1ccc2ccccc2c1	1.29

SMILES	inhibition [%]
Cc1ccc(NC(=O)CCSc2ccccn2)cc1	-4.42
Cc1cccc(N2CCN(C(=O)C3CCN(S(=O)(=O)c4cccc5cccnc45)CC3)CC2C)c1 (stereo not drawn)	-1.75
Cc1cc(C)c(NC(=O)COC(=O)Cn2nc(-c3ccccc3)oc2=O)c(C)c1	3.1
C[C@@H]1C[C@H]2OC(=O)C3(CO3)[C@H]2[C@H](O)[C@]2(C)C(=O)C3OC3[C@@H]12 (stereo partly drawn)	-4.69
C=C1C(=O)O[C@@H]2C[C@@H](C)[C@H]3C=CC(=O)[C@]3(O)C[C@@H]12	7.75
Cc1cccc(NC(=O)NNC(=O)COc2ccc3ccccc3c2)c1	-0.35
COc1ccc(OC)c(C(c2nnnn2C2CCCC2)N2CCN(c3ccc(F)cc3)CC2)c1 (stereo not drawn)	4.35
O=C1C(=O)N(c2ccccn2)C(c2ccc(F)cc2)/C1=C(/O)c1ccc(Br)cc1 (stereo not drawn)	-4.6
CC1CCCC(NC(=O)CSC2CCCCC2)C1C (stereo not drawn)	3.14
CC1CCCC(NC(=O)NC(=O)COC(=O)c2ccc(O)cc2O)C1C (stereo not drawn)	0.995
Cc1cccc(OCC(=O)NNC(=O)Cn2c(=O)cnc3ccccc32)c1	-8.21
O=C(CSc1nc(=O)n2ccccc2n1)Nc1cccc2ccccc12	5.25
N#Cc1ccccc1OCC(=O)N1N=C(c2cccs2)CC1c1ccco1 (stereo not drawn)	1.37
c1ccc(-c2cn3c(n2)CCC3)cc1	-1.06
c1ccc(-c2cc3ncccc3cn2)cc1	-4.81
O=C(Nc1cccc2c1CCCC2)c1ccccc1F	10.2
NC(=O)c1ccc(-n2c(CCC(=O)O)ccc2-c2cccs2)cc1	-1.94
CC(=O)c1ccc(-n2c(CCC(=O)O)ccc2-c2cccs2)cc1	-2.12
CCc1ccc(NC(=O)CC2C(=O)N(c3ccc(OC)cc3)C(=O)N2CCOC)cc1 (stereo not drawn)	-1.31
CC(C)CNC(=O)c1c(N)n(/N=C/c2ccccn2)c2nc3ccccc3nc12	4.33
CCC(C)NC(=O)c1c(N)n(/N=C/c2cccnc2)c2nc3ccccc3nc12 (stereo not drawn)	27.8
COc1ccc(/C=C/C(=O)Nc2ccccc2Cl)cc1S(=O)(=O)N1CCOCC1	-10.4
COc1ccc(Cn2nnnc2CN2CCc3ccccc32)cc1	1.54
CC(OC(=O)c1snc(C(=O)NC2CCCCC2)c1N)C(=O)NC1CCCCC1 (stereo not drawn)	-2.81

SMILES	inhibition [%]
O=C(COC(=O)c1nsc(Cl)c1Cl)NC1CCCCC1	0.77
c1ccc(-c2nc3cccnc3nc2-c2ccccc2)cc1	-12.8
Nc1c(-c2ccccc2)nc(Cl)nc1-c1ccccc1	15.6
COc1ccc(S(=O)(=O)NCC(=O)N(CC(=O)NCC2CCCO2)Cc2ccccc2)cc1 (stereo not drawn)	-4.12
COc1ccc(CCNC(=O)C(=O)NCc2ccc(C(C)C)cc2)cc1OC	-15.8
COc1ccc(C2(c3ccc(OC)cc3)NC(=O)N(CC(=O)Nc3ccc(C(N)=O)cc3)C2=O)cc1	-7.66
COc1ccc(NC(=O)CN2C(=O)NC(c3ccccc3)(c3ccccc3)C2=O)cc1	-1.71
CC(C)CCc1noc(CN(CC2CCC2)CC2CCCO2)n1 (stereo not drawn)	-1.94
O=C(COC(=O)Cc1ccc(S(=O)(=O)N2CCOCC2)s1)Nc1ccc([N+](=O)[O-])cc1	-2.45
Cc1ccc(CNC(=O)c2ccc(N3CCC4(CC3)CC(c3ccccc3)=NO4)c(NC(=O)c3ccc(Cl)c([N+](=O)[O-])c3)c2)cc1	-10.7
Cc1ccc(NC(=O)CCN2C(=O)c3cccc([N+](=O)[O-])c3C2=O)c(Br)c1	7.28
Cc1cccc(NC(=O)CCN2C(=O)c3cccc([N+](=O)[O-])c3C2=O)c1	-5.47
O=C(CN1C(=O)COc2ccccc21)c1cccc(Cl)c1	1.54
CCCN=C1CC(C)(C)CC(=O)/C1=C(/O)CCC	-3.03
CCCCN=C1CC(C)(C)CC(=O)/C1=C(/O)CCC	-2.63
CC(=O)Nc1ccc(C(=O)NNC(=O)C2CC2)cc1	-9.13
Cc1ccccc1[N+](=O)[O-]	-10.8
O=[N+]([O-])c1cccc2c([N+](=O)[O-])cccc12	9.13
COc1cccc(CN(C)CC(=O)NCc2ccc(C)cc2)c1	7.23
NNC(=O)CN1C(c2ccc(Cl)cc2)=Nc2ccc(Br)cc2C1c1ccccc1 (stereo not drawn)	0.4
COC(=O)CN1C(c2ccccc2)=Nc2ccc(Cl)cc2C1c1ccccc1 (stereo not drawn)	55.5
